Assay [1] in a line: Nuclear factor erythroid 2-related factor 2/antioxidant responsive element (Nrf2/ARE) small molecule agonists: qHTS cell viability counter screen in human keratinocytes (AID 1919968; active means well fitted curve in the direction sought with a large enough effect in the repeat runs; an effect the other way counts as inactive or inconclusive; further: nearly all actives have a fitted effect of over 55% in size; further: potency means the concentration at half of the fitted maximal effect). A digest of the protocol:
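KeratinoSens cells (HaCaT keratinocytes stably carrying an ARE-luciferase reporter) were seeded at 1,500 cells/well and rested 5 h at 37 C/5% CO2. They were then exposed to compounds in DMSO for 23 h. Viability was read by CellTiter-Fluor fluorescence after 1 h.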
In general terms: qHTS replaces the single test concentration by a dilution series.

Assay [2] can be described thus: Nuclear factor erythroid 2-related factor 2/antioxidant responsive element (Nrf2/ARE) small molecule agonists: luciferase reporter gene qHTS assay in human keratinocytes (AID 1919969). Further: nearly all actives have a fitted effect of over 35% in size. Further: potency means the concentration at half of the fitted maximal effect. For orientation: A reporter such as luciferase makes a cellular process visible.
In assay [3] the target is KiSS-1 receptor (Homo sapiens) (UniProt Q969F8). Briefly: Human kisspeptin (KISS1R) small molecule agonists, calcium flux assay in KISS1R-HEK293 cells (AID 1920064; active means well fitted curve in the direction sought with a large enough effect in the repeat runs; an effect the other way counts as inactive or inconclusive). A digest of the protocol: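 HEK293 cells stably expressing human KISS1R were plated 18 h at 37 °C, loaded with calcium dye for 1 h at 37 °C, then given compound by pin tool. Fluorescence (Ex/Em 480/540) was read kinetically for 3 min.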
KiSS-1 receptor (Homo sapiens), sequence (Q969F8 whole entry, looked up): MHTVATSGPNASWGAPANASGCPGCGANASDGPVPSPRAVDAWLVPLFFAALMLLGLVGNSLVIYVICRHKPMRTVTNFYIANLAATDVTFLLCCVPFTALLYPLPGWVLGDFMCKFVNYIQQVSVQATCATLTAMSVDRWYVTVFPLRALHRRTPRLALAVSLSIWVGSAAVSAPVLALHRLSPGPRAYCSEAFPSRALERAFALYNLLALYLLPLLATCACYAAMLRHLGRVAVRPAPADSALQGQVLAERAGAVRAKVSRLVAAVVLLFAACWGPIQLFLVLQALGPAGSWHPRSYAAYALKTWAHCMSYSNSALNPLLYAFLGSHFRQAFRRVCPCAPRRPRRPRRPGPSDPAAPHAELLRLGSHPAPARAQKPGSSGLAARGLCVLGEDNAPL
For orientation: Calcium flux is commonly read through the fluorescence of an indicator in the cells.

Assay [4] can be described thus: p53 small molecule agonists, cell-based qHTS assay with human liver microsomes: qHTS cell viability counter screen (AID 1963579). Further: nearly all actives have a fitted effect of over 45% in size. A digest of the protocol: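 p53RE-bla cells, 4,000/well, dosed 5 hours after plating, with human liver microsomes (0.5 mg/mL final) plus NADPH (0.5 mg/mL final), 16 hours at 37 C. Viability read as CellTiter-Glo luminescence after 30 min at room temperature.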

A short description of assay [5]: p53 small molecule agonists, cell-based qHTS assay with rat liver microsomes: qHTS cell viability counter screen (AID 1963580). Further: nearly all actives have a fitted effect of over 45% in size. The method, boiled down:
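p53RE-bla HCT-116 cells were exposed 16 h at 37 C to compounds with rat liver microsomes (0.5 mg/mL) and NADPH (0.5 mg/mL). Viability was measured in the same wells as ATP content by CellTiter-Glo luminescence.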

Assay [6] is described as follows: cAMP Responsive Elements (CRE) small molecule agonists, cell-based qHTS assay (AID 1963590). A digest of the protocol:
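CRE-bla HEK 293T cells in DMEM with 10% dialyzed FBS, NEAA, pyruvate and 25 mM HEPES were plated 18 h at 37 C/5% CO2, then exposed to compounds in DMSO for 3 h before LiveBLAzer B/G FRET substrate addition.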

Assay [7] concerns the target Beta-2 adrenergic receptor (Homo sapiens) (UniProt P07550). Briefly: Adrenergic beta2 receptor (ADRB2) small molecule antagonists, cell-based qHTS assay (AID 1963592). Further: series mostly up to about 92 µM; nearly all actives have a fitted effect of over 50% in size. A digest of the protocol: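 Cells (CHO, stable ADRB2 overexpression) incubated 18-20hr at 37C; compounds added from DMSO; agonist mix (1nM isoproterenol, 100uM IBMX, 25uM Ro-20-1724) added; 0.5hr RT; d2-cAMP and anti-cAMP-cryptate added; 1hr RT; 665/615 nm read.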

For assay [8] the target is unchanged. Briefly: Adrenergic beta2 receptor (ADRB2) small molecule agonists, cell-based qHTS assay (AID 1963593).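 Further: CHO cells stably overexpressing human ADRB2.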 A digest of the protocol: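 CHO cells stably over-expressing ADRB2 were plated overnight at 37C, then dosed with compounds plus a stimulation mix containing 100uM IBMX and 25uM Ro-20-1724 for 0.5hr at room temperature. cAMP was measured by HTRF competition, 1hr.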

In assay [9] the target is D(2) dopamine receptor (Homo sapiens) (UniProt P14416). Put plainly: Dopamine D2 receptor (DRD2) small molecule agonists, cell-based qHTS assay (AID 1963594). Further: nearly all actives have a fitted effect of over 35% in size. The method, boiled down:
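HEK293 cells stably expressing human DRD2, pre-treated with PDE inhibitor Ro20-1724 (0.1 mM final) and compound 10 min at room temperature, then stimulated with NKH477 (200nM […]) for 30 min. cAMP read by HTRF (665/620 nm).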

The target is the same in assay [10]. Put plainly: Dopamine D2 receptor (DRD2) small molecule antagonists, cell-based qHTS assay (AID 1963595; active means well fitted inhibition curve with a large enough effect in the signal ratio in the repeat runs, with a control signal flat; the % refers to the signal ratio). A digest of the protocol:
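Human DRD2 antagonist qHTS measuring cAMP by HTRF. The cells are exposed to compound for 10 min, then to NKH477 (200 nM) and quinpirole (12 nM) for 30 min at RT, with Ro20-1724 (0.1 mM) present throughout.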

Assay [11] is described as follows: G protein-coupled receptor (GPCR) small molecule agonists, calcium flux assay: HEK293 wild type cell line counter screen (AID 1920065). A digest of the protocol: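 Cells were plated and cultured 18 h at 37 C/5% CO2, then loaded with calcium dye for 1 h at 37 C. Compounds in DMSO were pin-transferred in agonist mode, and fluorescence (Ex/Em 480/540) was read kinetically for 3 min at 1 s intervals.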

Assay [12] is described as follows: p53 small molecule agonists, cell-based qHTS assay with human liver microsomes (AID 1963577). The method, boiled down: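 p53RE-bla cells, 4,000/well, compound added after 5 h, with human liver microsomes 0.5 mg/mL and NADPH 0.5 mg/mL final; 16 h at 37 C, then LiveBLAzer 2 h RT, fluorescence.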
Assay [13] is described as follows: p53 small molecule agonists, cell-based qHTS assay with rat liver microsomes (AID 1963578). A digest of the protocol:
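p53RE-bla cells, 4,000/well, pre-incubated 5 h, then given compounds plus rat liver microsomes (0.5 mg/mL final) and NADPH (0.5 mg/mL final). Incubation 16 h at 37 C; beta-lactamase reporter read by LiveBLAzer fluorescence after 2 h at room temperature.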

Assay [14] is described as follows: p53 small molecule agonists, cell-based qHTS assay: qHTS cell viability counter screen (AID 1963581). Further: nearly all actives have a fitted effect of over 45% in size. A digest of the protocol: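 p53RE-bla HCT-116 cells were exposed to compounds for 16 h at 37 C; after the beta-lactamase FRET read in the same wells, CellTiter-Glo was added and luminescence (intracellular ATP) read after 30 min at room temperature.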
Assay [15] in a line: p53 small molecule agonists, cell-based qHTS assay (AID 1963582; active means well fitted activation curve with a large enough effect in the signal ratio in the repeat runs, not every such curve was filed as active; the % refers to the signal ratio). A digest of the protocol: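 p53RE-bla beta-lactamase reporter cells rested 5 h at 37 C/5% CO2, then received compounds in DMSO by pin transfer and were incubated 16 h at 37 C. LiveBLAzer B/G FRET substrate was loaded for 2 h at room temperature before fluorescence reading.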
Assay [16] deals with 5-hydroxytryptamine receptor 2A (Homo sapiens) (UniProt P28223). Briefly: 5-hydroxytryptamine receptor 2A (HTR2A) small molecule agonists, cell-based qHTS assay (AID 1963587). Further: nearly all actives have a fitted effect of over 30% in size. The method, boiled down: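 CHO cells stably expressing human HTR2A, plated 18 h, loaded with calcium dye 1 h at 37 C. Agonist mode: compounds added and intracellular calcium fluorescence recorded kinetically for 2 min at 1 sec intervals.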
5-hydroxytryptamine receptor 2A (Homo sapiens), sequence (P28223 whole entry, looked up): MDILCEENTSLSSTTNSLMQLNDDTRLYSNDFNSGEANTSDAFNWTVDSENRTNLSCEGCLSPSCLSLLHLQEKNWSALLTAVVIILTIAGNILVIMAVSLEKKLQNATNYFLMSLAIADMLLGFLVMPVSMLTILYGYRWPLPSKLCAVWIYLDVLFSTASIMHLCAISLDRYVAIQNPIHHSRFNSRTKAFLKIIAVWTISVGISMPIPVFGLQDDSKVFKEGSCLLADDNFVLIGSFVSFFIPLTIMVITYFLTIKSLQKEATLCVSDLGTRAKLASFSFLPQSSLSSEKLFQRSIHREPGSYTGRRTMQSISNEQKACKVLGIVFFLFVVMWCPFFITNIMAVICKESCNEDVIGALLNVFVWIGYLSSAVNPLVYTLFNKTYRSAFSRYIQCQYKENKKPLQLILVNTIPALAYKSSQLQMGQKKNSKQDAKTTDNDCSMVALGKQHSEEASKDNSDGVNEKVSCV

For assay [17], the target named is Muscarinic acetylcholine receptor M1 (Homo sapiens) (UniProt P11229). Briefly: Cholinergic receptor muscarinic 1 (CHRM1) small molecule antagonists, cell-based qHTS assay (AID 1963588). Further: nearly all actives have a fitted effect of over 40% in size. The method, boiled down:
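CHRM1-CHO calcium-flux assay, antagonist mode. Cells were seeded 18 h, dye-loaded 1 h at 37 C and given compound for 5 min at RT, then acetylcholine was added at 50nM. FDSS fluorescence was read 3 min; 15 concentrations, three runs.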

For assay [18] the target is unchanged. Put plainly: Cholinergic receptor muscarinic 1 (CHRM1) small molecule agonists, cell-based qHTS assay (AID 1963589). Further: nearly all actives have a fitted effect of over 35% in size. The method, boiled down: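 CHO cells stably expressing human CHRM1, seeded 18 h at 37 C/5% CO2, dye-loaded 1 h at 37 C, then given compound in agonist mode; intracellular calcium fluorescence read kinetically at 1 s intervals. Fifteen concentrations, three independent runs.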

Assay [19] is described as follows: cAMP Responsive Elements (CRE) small molecule antagonists, cell-based qHTS assay (AID 1963591; active means well fitted inhibition curve with a large enough effect in the signal ratio in the repeat runs, not every such curve was filed as active; the % refers to the signal ratio). The method, boiled down:
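CRE-bla HEK293T cells were plated 18 h at 37 °C/5% CO2, pinned with compound in DMSO, then stimulated with NKH477 at 0.25 uM final for 3 h. LiveBLAzer B/G FRET substrate was added and plates incubated 2 h at room temperature.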

The target of assay [20] is 5-hydroxytryptamine receptor 2A (Homo sapiens) (UniProt P28223). Briefly: 5-hydroxytryptamine receptor 2A (HTR2A) small molecule antagonists, cell-based qHTS assay (AID 1963586). Further: nearly all actives have a fitted effect of over 45% in size. A digest of the protocol:
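Antagonist-mode intracellular calcium assay: DOI (4 nM) added after 5 min compound pre-incubation at room temperature to dye-loaded HTR2A-CHO cells. Fluorescence followed for 3 min, sampled every second.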

Records with an inconclusive call do not appear. A structure can be active in one record and inactive in another. Active and inactive are the calls of the source. Unless noted, the call rests on the fitted dose curve.

Beta-2 adrenergic receptor (Homo sapiens), sequence (P07550 whole entry, looked up): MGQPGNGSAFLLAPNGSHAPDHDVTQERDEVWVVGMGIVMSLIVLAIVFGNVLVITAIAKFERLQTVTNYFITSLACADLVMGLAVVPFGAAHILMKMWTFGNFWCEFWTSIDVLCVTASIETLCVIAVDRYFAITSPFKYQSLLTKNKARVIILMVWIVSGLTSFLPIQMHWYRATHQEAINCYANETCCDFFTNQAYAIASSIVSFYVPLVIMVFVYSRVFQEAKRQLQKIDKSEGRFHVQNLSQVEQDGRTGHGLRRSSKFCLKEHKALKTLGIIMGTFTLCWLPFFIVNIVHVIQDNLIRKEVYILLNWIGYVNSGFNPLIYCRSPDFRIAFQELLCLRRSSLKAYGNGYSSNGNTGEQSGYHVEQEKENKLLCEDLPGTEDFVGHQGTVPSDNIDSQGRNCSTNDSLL
Muscarinic acetylcholine receptor M1 (Homo sapiens), sequence (P11229 whole entry, looked up): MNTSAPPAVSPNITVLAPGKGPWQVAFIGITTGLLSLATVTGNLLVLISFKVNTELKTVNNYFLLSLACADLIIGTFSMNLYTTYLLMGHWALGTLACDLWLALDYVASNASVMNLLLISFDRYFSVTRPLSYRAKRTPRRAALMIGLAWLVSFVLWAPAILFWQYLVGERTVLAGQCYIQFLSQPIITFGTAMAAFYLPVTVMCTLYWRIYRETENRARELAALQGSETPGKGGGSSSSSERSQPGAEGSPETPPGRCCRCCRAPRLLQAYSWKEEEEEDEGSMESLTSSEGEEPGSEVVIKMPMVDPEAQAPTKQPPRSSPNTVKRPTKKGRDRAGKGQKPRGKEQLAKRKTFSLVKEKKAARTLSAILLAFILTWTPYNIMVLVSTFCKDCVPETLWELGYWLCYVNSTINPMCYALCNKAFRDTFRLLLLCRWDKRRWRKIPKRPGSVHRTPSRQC
D(2) dopamine receptor (Homo sapiens), sequence (P14416 whole entry, looked up): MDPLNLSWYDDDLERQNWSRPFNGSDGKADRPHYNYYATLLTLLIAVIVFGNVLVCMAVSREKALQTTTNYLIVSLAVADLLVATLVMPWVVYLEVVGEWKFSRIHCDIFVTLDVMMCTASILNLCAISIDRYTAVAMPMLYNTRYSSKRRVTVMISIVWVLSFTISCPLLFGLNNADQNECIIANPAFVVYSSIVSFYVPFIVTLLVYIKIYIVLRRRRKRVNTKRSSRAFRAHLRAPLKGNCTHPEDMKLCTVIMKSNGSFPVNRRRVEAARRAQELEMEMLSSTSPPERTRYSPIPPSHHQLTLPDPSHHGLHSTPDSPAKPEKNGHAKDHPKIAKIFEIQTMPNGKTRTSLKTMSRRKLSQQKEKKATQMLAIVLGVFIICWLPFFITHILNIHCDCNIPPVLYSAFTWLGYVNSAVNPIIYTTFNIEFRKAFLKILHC

With `Nc1nc(=S)c2[nH]cnc2[nH]1`, the Potency in [1] is 66.8 µM (active) and inactive. Further, the Potency result in assay [2], in assay [3], in assay [4], in assay [5], in [6] and in assay [7] was “inactive” each time. The Potency entry in assay [8], in assay [9] and in assay [10] was “inactive” throughout.
In the case of `O=c1c(O)c(-c2ccc(O)cc2)oc2cc(O)cc(O)c12`, the Potency result in [1], in assay [11], in assay [12], in assay [13], in assay [4] and in assay [5] was “inactive” throughout. The Potency result in assay [14], in assay [15], in assay [16], in assay [17], in assay [18] and in [7] was “inactive” each time. Also, the Potency result in [9] and in [10] was “inactive” throughout. Also, the Potency in assay [2] is 17.2 µM (active) and inactive.
For `CNC(=O)Oc1ccc2c(c1)[C@]1(C)CCN(C)[C@@H]1N2C`, the Potency result in assay [1], in assay [2], in assay [11], in assay [4], in assay [5] and in [14] was “inactive” in each case. Besides, the Potency result in assay [15], in assay [6], in [19], in assay [7], in [8] and in assay [9] was “inactive” each time. Further, the Potency entry in [10] is “inactive”.
As to `CCCCCCOC(C)=O`, the Potency entry in assay [1], in assay [2], in assay [11], in assay [12], in assay [13] and in [4] was “inactive” in each case. Also, the Potency result in assay [5], in assay [15], in assay [20], in assay [16], in assay [17] and in assay [6] was “inactive” throughout. Further, the Potency entry in assay [19], in assay [7], in assay [9] and in [10] was “inactive” in each case.
As to `Cc1ncc([N+](=O)[O-])n1C`, the Potency entry in [1], in [2], in [11], in assay [12], in assay [13] and in assay [4] was “inactive” each time. In addition, the Potency result in assay [14], in assay [15], in assay [20], in assay [16], in [17] and in [18] was “inactive” each time. Moreover, the Potency entry in assay [6], in [19], in assay [7], in assay [8], in assay [9] and in assay [10] was “inactive” in each case.
As for `CC(C)Cc1ccccc1`, the Potency entry in assay [1], in assay [2], in assay [3], in [11], in [12] and in [13] was “inactive” each time. Further, the Potency entry in assay [4], in assay [5], in assay [14], in assay [15], in [20] and in [16] was “inactive” each time. In addition, the Potency entry in assay [17], in assay [18], in assay [6], in assay [19], in assay [7] and in [8] was “inactive” each time. Moreover, the Potency result in assay [9] and in assay [10] was “inactive” throughout.
In the case of `COc1cc([C@H]2Oc3cc([C@H]4Oc5cc(O)cc(O)c5C(=O)[C@@H]4O)ccc3O[C@@H]2CO)ccc1O`, the Potency result in [1], in assay [2], in assay [12], in assay [13], in assay [4] and in assay [5] was “inactive” in each case. The Potency result in assay [14], in assay [15], in assay [20], in assay [16], in [17] and in assay [7] was “inactive” in each case. The Potency result in [9] and in assay [10] was “inactive” each time.
`OCc1cccnc1`: the Potency entry in assay [1], in [2], in [5], in [14], in assay [20] and in assay [16] was “inactive” throughout. Also, the Potency result in assay [17], in assay [18], in assay [6], in [19], in [7] and in assay [8] was “inactive” each time. The Potency entry in assay [9] and in [10] was “inactive” in each case.
Turning to `O=Nc1ccc(O)cc1`, the Potency entry in assay [1], in assay [2], in [11], in [4], in assay [14] and in [20] was “inactive” throughout. Besides, the Potency result in assay [16], in assay [17], in [18], in [6], in [19] and in assay [7] was “inactive” in each case. The Potency entry in assay [8], in assay [9] and in assay [10] was “inactive” each time.

The values above are taken from PubChem BioAssay (Tox21).
